The structures appear in SMILES notation. Screen size: about 48,000 compounds; about 13,000 (27%) showed an effect of 50% or more. This is one part of the list.

This experiment concerns Wolbachia pipientis. As to the kind of experiment: Anti-Wolbachia Cell-Based Screen. It is filed as functional. The arrangement: scale not given: in the data most compounds retested in dose-response had high values. The settings on record: 5 µM.
`Cc1cc(C(=O)N2CCCC2c2nc(O)cc(C(C)C)n2)on1` (stereo not given): the “Percent Effect” value is given as 118.7%.

Regarding `Cc1nc(CN(C)C2CCCN(c3cccnn3)C2)nc2ccccc12` (stereo not given), the “Percent Effect” value came out at 87.46%. The result for `Cc1ncc(CC(=O)N2CCCC(COc3ccccc3F)C2)c(=O)[nH]1` (stereo not given) reads 16.93%.

Turning to `CN(CCc1ccccn1)C(=O)C1Cc2ccccc2CN1C` (stereo not given), the “Percent Effect” value is recorded as 6.694%. The result for `OC(CN(Cc1ccccc1)Cc1cccnc1)c1cccs1` (stereo not given) reads -7.082%; that for `CN(CCCNC(=O)NCc1ccncc1)CC(F)(F)F`, -10.78%; that for `CN(C)CCn1c2c(ccc1=O)CC(NC(=O)c1cnccn1)CC2.O=C(O)C(F)(F)F` (stereo not given), 97.98%. The value for `CS(=O)(=O)N1CCc2nc(NC(=O)Nc3c(F)cccc3F)sc2C1` was -13.59%; that for `Cn1cc(CN2CC[C@H]3O[C@H](C(=O)NC4CC4)CC[C@H]32)c2ccccc21.O=C(O)C(F)(F)F` was -3.833%. The result for `Cc1cccc(-c2noc(CN3CCc4c(ncn4C4CC4)C3)n2)c1` reads -0.5665%; that for `CCOc1ccccc1C(CC(=O)Nc1ccccc1)NC(C)=O` (stereo not given), -7%; that for `CCN1CCN(Cc2nc(CCc3ccccc3)n[nH]2)CC1`, 14.2%.

With `Cc1nnc(C(C)N2CCN(Cc3ccc(C#N)cc3)CC2)o1` (stereo not given), the “Percent Effect” value came to 2.063%.

In the case of `Cc1noc(CCCC(=O)N(CCC(=O)O)Cc2ccc(F)c(F)c2)n1`, the “Percent Effect” value is 101.8%. For the compound `COCc1cc(O)nc(C2CCCN(Cc3ccc(F)cc3)C2)n1` (stereo not given), the “Percent Effect” value is recorded as 105.5%.

Turning to `CCNc1cc2c(nn1)CCN(C(=O)C(C)c1c(C)noc1C)C2` (stereo not given), the “Percent Effect” value is given as 124.9%. On to `CC1CCN(CC(O)CNc2ccccn2)CC1` (stereo not given), for which the “Percent Effect” value was -1.4%. The value for `CSC(C)C(=O)NCc1ccc(-n2cncn2)nc1` (stereo not given) was -9.599%. Turning to `Cc1ccc2c(c1)SCC(=O)N2Cc1noc(C2CC2)n1`, the “Percent Effect” value worked out at 92.98%. Take `CN(Cc1nccn1CC(F)(F)F)C(=O)c1ccc2c(c1)OCO2`: the “Percent Effect” value amounted to 110.7%. The value for `Cc1nc2c(c(NCc3nc4ccccc4s3)n1)CCNCC2` was 4.643%.

Turning to `O=C(C1CC12CCC2)N1CCC(n2cc(-c3ccsc3)nn2)CC1` (stereo not given), the “Percent Effect” value is -51.66%. The value for `Cc1noc(C)c1CC(=O)NCC(CC(C)C)N1CCOCC1` (stereo not given) was -1.173%.

Turning to `COCCC(=O)N1CCC(NC(=O)c2cscc2C)CC1`, the “Percent Effect” value was 4.5%. The result for `O=C(NCc1nc(NC2CCCC2)c2cc(Cl)ccc2n1)c1cscn1` reads 4.35%; that for `Cc1cc(CN[C@@H](Cc2ccccc2)C(N)=O)c(C)s1`, -7.626%; that for `CCC(=O)NCC(c1ccc(SC)cc1)N1CCc2sccc2C1` (stereo not given), 101.9%. The result for `Cc1nc(CCC(=O)N2Cc3cnc(-c4ccccc4)nc3C2)n[nH]1` reads -6.082%; that for `Cc1ccc(C(NC(=O)Cn2cc(C3CC3)nn2)C2CC2)cc1` (stereo not given), -17.63%.

For the compound `COCCN1CCC2(CCN(c3ncccn3)CC2)C1=O.O=C(O)C(F)(F)F`, the “Percent Effect” value worked out at 97.58%. The value for `Cc1cc(NCC(=O)N(C)CC(F)(F)F)c(C(N)=O)cc1F` was -3.816%. The result for `O=C(NCCCc1ccc(O)cc1)C1(O)Cc2ccccc2C1` reads -1.893%; that for `Cc1ccccc1C1CCN(CCn2cc(-c3nccs3)nn2)C1` (stereo not given), -6.567%. The value for `O=C(c1ccc[nH]1)N1CCN(CC2CCOc3ccccc3C2)CC1` (stereo not given) was -0.508%; that for `O=C(NC1(C(=O)NCC2CC2)CCCC1)C1Cc2cc(F)ccc2O1` (stereo not given) was -11.6%. `CCc1cnccc1C(=O)NC1CCN(C(=O)C2CCCCC2)CC1`: the “Percent Effect” value was determined as 87.11%. `Cc1oc(C(=O)O)cc1S(=O)(=O)Nc1ccc(Br)cc1Cl`: the “Percent Effect” value was 96.02%. In the case of `O=C(O)C(F)(F)F.c1coc(CN2CCn3c(COCC4CC4)nnc3C2)c1`, the “Percent Effect” value was -16.88%. The value for `CC(C)OCCOCc1cccc(NC(=O)NCC(=O)N(C)C)c1` was -22.62%; that for `COCCN1CCO[C@@H]2CN(C(=O)NCc3cccnc3)CC[C@@H]2C1.O=C(O)C(F)(F)F.O=C(O)C(F)(F)F` was -7.719%; that for `CN1CCc2ncc(CNc3cc(N(C)C)ncn3)n2CC1.O=C(O)C(F)(F)F` was -9.651%.

As for `O=C(Nc1ccccc1OCCc1ccccn1)N1CCOCC(O)C1` (stereo not given), the “Percent Effect” value stood at 83.92%. The result for `O=C1NCC2(CCCN(C(=O)Nc3cccc(-c4cscn4)c3)CC2)O1` (stereo not given) reads -23.17%; that for `Cc1cccc(COC[C@@]23CCC[C@@H]2CN(C(=O)Cc2ccco2)C3)n1`, 13.36%; that for `CC(C)CC(=O)NCc1cccc(OCCN(C)C2CCOCC2)c1`, -19.6%. The value for `CC(C)CC(=O)N1CCc2ccc(S(=O)(=O)N3CCN(C)CC3)cc2C1` was 0.4144%. The result for `Cn1c(Cn2cccn2)nnc1C1CCCN(c2ccncc2)C1` (stereo not given) reads -11.32%.

For `CCCNC(=O)Nc1ccc2c(c1)N(S(=O)(=O)CC)CC2`, the “Percent Effect” value was determined as 85.58%. With `CCc1c(C)nn(CCN2CC3(CCOC3)CCC2=O)c1C` (stereo not given), the “Percent Effect” value is listed as -12.78%. The value for `CNS(=O)(=O)Cc1ccccc1CNc1ccc(C#N)cn1` was 4.345%; that for `COC(=O)[C@H](CSC)Nc1nc(C2CCCC2)nc2c1cnn2C` was -6.594%; that for `CC(C)COC(C)C(=O)N1CCCC1` (stereo not given) was -7.961%. The result for `O=C(NCC1CC1)C1CN(C(=O)Cc2cccs2)CC12CCOCC2` (stereo not given) reads 5.816%; that for `Cc1nc2sccn2c1CNc1cc(C(=O)O)ccc1F`, -0.08043%; that for `O=C(NCC1CCOCC1)[C@@H]1CC[C@@H]2[C@@H](CCN2Cc2ccncc2)O1.O=C(O)C(F)(F)F.O=C(O)C(F)(F)F`, 108.2%.

The values are drawn from ChEMBL document CHEMBL3988442, “University of Dundee, Small-Polar-MMV Screening Library” (2021).
